HTT-AS promoter = activators of huntingtin-antisense promoter activity; HEK293 HTT-AS promoter firefly luciferase reporter, 24 h; response scale: percent change from vehicle, -100% = no light; Potency, µM (highest dose often 57.5 µM), most hits filed as activators; 48,000 tested, 0.24% active; note: nearly all actives have a fitted effect of over 55% in size
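HEK293 luciferase promoter-reporter cells (2,500/well) plated 24 h, then compounds added at up to 57.5 uM final for 24 h at 37 °C. Firefly luminescence by Dual-Glo, normalized to vehicle (0%) and zero RLU (-100%).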
S16 viability = cytotoxicity in S16 Pmp22-F2sN Schwann cells | 43,000 tested, 0.48% active | Potency, µM (top dose mostly 57.5 µM), actives largely listed as cytotoxic | S16 Pmp22-F2sN Schwann cells viability, CellTiter-Glo, 24 h; note: nearly all actives have a fitted effect of over 65% in size
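Luminescence from CellTiter-Glo, read by CCD camera after a 15 min room-temperature incubation, served as the viability signal. Reporter Schwann cells (S16 Pmp22-F2sN) had been treated with pin-transferred compounds for 24 h at 37C.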
pS6 MEF inh = mTORC1 pathway inhibition measured by phospho-rpS6 | Tsc2-/- p53-/- MEF, phospho-rpS6 immunofluorescence/PI, 24 h | Potency, µM (titrated, usually from 38.3 µM), hits mostly inhibitors | 44,000 tested, 0.78% active; note: nearly all actives have a fitted effect of over 50% in size
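Read-out: phospho-S6 Alexa-488 intensity over PI intensity per well, scored as % active cells using thresholds from rapamycin (7.5 nM) and DMSO controls. Tsc2-/-, p53-/- MEFs exposed to compound for 24 h; PI cell count recorded as viability.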
HTT promoter inh = inhibits huntingtin promoter activity; Potency, µM (top dose mostly 57.5 µM), most hits filed as inhibitors; HEK293 HTT promoter firefly luciferase reporter, 24 h; 48,000 tested, 0.93% active; note: nearly all actives have a fitted effect of over 50% in size
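HEK293 Fluc reporter, 2,500 cells/well, 24 h pre-culture; cpds up to 57.5 uM final, 24 h 37 degrees C; Dual-Glo, 10 min RT; normalized vehicle = 0%, zero RLU = -100%.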
PMP22 txn = modulators of PMP22 gene transcription in S16 Schwann cells. S16 Pmp22-F2sN Schwann cells (luciferase reporters placed in the Pmp22 gene), FLuc/NLuc coincidence luminescence, 24 h. Potency, µM (titrated, usually from 57.5 µM), actives largely listed as inhibitors. 43,000 tested, 2% active. AID 1508649; active = clear falling dose curves in both reporters; inconclusive = both reporters move, but less clearly or upward; inactive = either reporter flat; the % is the NLuc reporter signal
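Rat S16 Pmp22-F2sN cells, 500-1,000/well in phenol red-free DMEM + 10% FBS, compound-treated 24 h (37C, 5% CO2). Luminescence: FLuc read, Stop&Glo added, NLuc read.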
NLuc saturating = NanoLuc enzyme inhibition artifact for PMP22 screen. shares compounds with PMP22 txn. Secreted NLuc enzyme (filtered S16 cell medium), Nano-Glo luminescence. Potency, µM (top dose mostly 57.5 µM), usual class: inhibitors. 690 tested, 4% active. AID 1508638
NLuc Km counter = inhibits NanoLuc under Km conditions, PMP22 counter-screen | shares compounds with PMP22 txn | secreted NLuc enzyme, coelenterazine luminescence, Km conditions | Potency, µM (series often up to 57.5 µM), hits mostly inhibitors | 690 tested, 5% active
FLuc ctr PMP22 = counter-screen for PMP22 expression modulators: firefly luciferase inhibition; Potency, µM (highest dose often 57.5 µM), usual class: inhibitors; 690 tested, under 10 active; AID 1508640; shares compounds with PMP22 txn; purified P. pyralis FLuc, luminescence, 10 min
Target sequence (P08659 whole entry, looked up): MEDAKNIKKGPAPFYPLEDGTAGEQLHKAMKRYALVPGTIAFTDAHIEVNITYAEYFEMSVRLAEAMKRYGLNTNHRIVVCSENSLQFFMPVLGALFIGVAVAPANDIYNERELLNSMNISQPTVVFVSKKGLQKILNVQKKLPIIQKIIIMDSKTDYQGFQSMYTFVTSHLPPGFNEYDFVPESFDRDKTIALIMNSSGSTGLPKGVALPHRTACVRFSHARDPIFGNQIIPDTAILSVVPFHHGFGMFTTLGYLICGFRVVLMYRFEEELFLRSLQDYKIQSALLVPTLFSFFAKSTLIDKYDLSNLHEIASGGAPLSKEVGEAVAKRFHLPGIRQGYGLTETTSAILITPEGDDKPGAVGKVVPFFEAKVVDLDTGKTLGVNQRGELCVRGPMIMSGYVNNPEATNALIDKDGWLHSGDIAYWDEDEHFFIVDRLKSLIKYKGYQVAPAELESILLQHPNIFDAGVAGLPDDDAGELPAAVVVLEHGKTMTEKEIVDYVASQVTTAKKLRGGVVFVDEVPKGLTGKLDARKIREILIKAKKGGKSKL
S16 viab conf = S16 Schwann cell cytotoxicity, confirmatory; shares compounds with PMP22 txn; S16 Schwann cells viability, CellTiter-Glo ATP luminescence, 24 h; Potency, µM (top dose mostly 57.5 µM), hits mostly cytotoxic; 690 tested, 7% active; AID 1508641
PMP22 txn conf = confirmation of modulators of PMP22 gene transcription in S16 cells; shares compounds with PMP22 txn; S16 Schwann cells Pmp22-F2sN, dual luciferase, 24 h; Potency, µM (series often up to 57.5 µM), usual class: inhibitors; 690 tested, 22% active; active = clear falling dose curves in both reporters; inconclusive = both reporters move, but less clearly or upward; inactive = either reporter flat; the % is the FLuc reporter signal
A number is an active result; – = inactive; ? = inconclusive; · = not tested or not shown. Most compounds without a hit are left out; they make up all but 3.6% or so of the library. Unless noted, calls come from the whole dose curve; as a rule, active = well fitted curve in the direction sought with a large enough effect; inconclusive = small, poorly fitted or top-dose-only effect, or another doubt; inactive = no such curve, though single readings can be large; an effect the other way counts as inactive or inconclusive.

SMILES | HTT-AS promoter | S16 viability | pS6 MEF inh | HTT promoter inh | PMP22 txn | NLuc saturating | NLuc Km counter | FLuc ctr PMP22 | S16 viab conf | PMP22 txn conf
CCN(c1ccccc1)S(=O)(=O)c1ccc(NC(=O)c2cc(=O)c3ccc(C)c(C)c3o2)cc1 | – | – | – | – | – | · | · | · | · | ·
CC(C)c1ccc(NC(=O)N2CCN(c3ccc(Cl)c(Cl)c3)CC2)cc1 | – | – | – | 32µM | 11µM | ? | ? | – | – | ?
COc1ccc(C(=O)NCC(c2cccnc2)N2CCN(c3ccccc3OC)CC2)cc1 (stereo not drawn) | – | – | – | ? | – | · | · | · | · | ·
Cc1cc(Nc2ccc(C(C)C)cc2)nc(-n2nc(C)cc2C)n1 | – | ? | – | ? | ? | · | · | · | · | ·
NS(=O)(=O)c1ccc(NC(=O)c2ccc3c(c2)CCN3S(=O)(=O)c2ccccc2)cc1 | – | – | ? | – | ? | · | · | · | · | ·
CN(C)CC1CCN(C2CCN(C(=O)c3cccc(-c4cc(O)c5ncccc5c4)c3)CC2)CC1 | · | · | · | – | · | · | · | · | · | ·
Cc1ccc(CSc2ncc(Cl)c(C(=O)Nc3nc4ccc(C)cc4s3)n2)cc1 | – | – | – | – | – | · | · | · | · | ·
CCOC(=O)C1CCN(c2nc(-c3ccc(Br)cc3)nc3ccccc23)CC1 | – | ? | – | ? | 15µM | – | – | – | – | –
COc1ccc(N2CCN(C(=O)c3ccc4c(c3)N(Cc3ccc(F)cc3)C(=O)c3ccccc3S4=O)CC2)cc1 (stereo not drawn) | – | – | – | ? | ? | 0.15µM | 0.12µM | – | – | –
Clc1cccc(-c2nnnn2Cc2cccnc2)c1Cl | – | · | · | – | · | · | · | · | · | ·
Cc1c(Cl)cccc1Nc1nn2c(=O)c3ccc(C(=O)NCCc4ccccc4)cc3nc2s1 | – | ? | – | – | 10µM | – | ? | – | 27µM | 15µM
COc1cc(/C=C(\C#N)c2nc3ccccc3[nH]2)ccc1OCc1ccccc1F | – | – | – | ? | 13µM | ? | ? | – | – | ?
Cc1c(C(=O)NCc2ccccc2)sc2nc[nH]c(=O)c12 | – | – | – | – | – | · | · | · | · | ·
CCCn1c(=O)c2[nH]c(-c3cnn(Cc4cccc(C(F)(F)F)c4)c3)nc2n(CC)c1=O | – | · | · | – | · | · | · | · | · | ·
CCCc1nnc(NC(=O)c2nc(S(=O)(=O)Cc3ccc(C)cc3)ncc2Cl)s1 | – | ? | – | – | ? | · | · | · | · | ·
COc1ccc2[nH]cc(CCN=C(NC(=O)c3ccccc3C)Nc3nc(C)cc(C)n3)c2c1 | – | – | – | – | ? | · | · | · | · | ·
CCOC(=O)COc1ccc(/C=C(\C#N)c2nc3ccc(C)cc3[nH]2)cc1OC | – | 8.91µM | – | – | 8.91µM | · | · | · | · | ·
CCCCCCCCCCCCCC(=O)N[C@H](CO)[C@H](O)c1ccc([N+](=O)[O-])cc1 | – | · | · | – | · | · | · | · | · | ·
CCCc1oc2ccc(NS(=O)(=O)c3ccc(OC)cc3)cc2c1C(=O)OCC | – | – | 4.1µM | ? | 13µM | – | ? | – | – | –
Cc1ccccc1OCCn1c(=N)n(C(C)C)c2ccccc21 | – | ? | 18.5µM | ? | ? | · | · | · | · | ·
CCN1CCN(c2cc(C)c3cc(NC(=O)/C=C/c4ccc(OCCC(C)C)cc4)ccc3n2)CC1 | – | ? | 4.14µM | – | ? | · | · | · | · | ·
CCCCN(C)CCCNC(=O)C1CCN(S(=O)(=O)CC)CC1 | – | – | – | – | – | · | · | · | · | ·
NC(=O)c1cccc2[nH]c(-c3ccc([C@H]4CCCN4)cc3F)nc12 | ? | · | · | – | · | · | · | · | · | ·
CCOC(=O)c1c(NC(=O)COc2ccc(Br)cc2)sc(C(C)=O)c1C | – | – | – | – | 2.1µM | – | – | – | – | –
CCC1CCCCN1CCCNC(=O)c1ccc2c(c1)N(Cc1ccccc1F)C(=O)c1ccccc1S2(=O)=O (stereo not drawn) | – | ? | ? | ? | 8.9µM | – | – | – | ? | ?
SMILES | HTT-AS promoter | S16 viability | pS6 MEF inh | HTT promoter inh | PMP22 txn | NLuc saturating | NLuc Km counter | FLuc ctr PMP22 | S16 viab conf | PMP22 txn conf
CSc1cccc(Nc2cc(C(=O)NCCc3ccc(Cl)cc3)c3ccccc3n2)c1 | – | – | – | ? | ? | · | · | · | · | ·
CCN(C(=O)c1c(O)c2c(Cl)cccc2n(C)c1=O)c1ccccc1 | – | · | · | – | · | · | · | · | · | ·
O=C1CCCC2=C1C(c1[nH]ncc1Cl)N=C(Nc1nc3ccccc3o1)N2 (stereo not drawn) | – | · | · | – | · | · | · | · | · | ·
COc1cc2c(Oc3ccc(-c4cnc(Nc5ccc(F)cc5)n(C)c4=O)cc3F)ccnc2cc1OCCCN1CCOCC1 | – | · | · | ? | · | · | · | · | · | ·
COc1ccc(C2CC(=O)c3c([nH]c(C(=O)OC4CCC(C)CC4)c3C)C2)cc1OC (stereo not drawn) | – | – | – | – | – | · | · | · | · | ·
CCc1nnc(SCC(=O)N(C)c2ccccc2)c2cc3sccc3n12 | – | ? | – | – | 13µM | ? | ? | – | – | ?
C[C@@H](Oc1cc(-c2cnn(C3CCNCC3)c2)cnc1N)c1c(Cl)ccc(F)c1Cl | – | · | · | ? | · | · | · | · | · | ·
Cc1ccccc1-c1noc(-c2ccc(N3CCCC3)c([N+](=O)[O-])c2)n1 | – | – | – | 10µM | – | · | · | · | · | ·
COc1ccccc1[C@H](c1cccc2ccccc12)[C@@](C)(C#N)C(=O)N1CCC(c2cccc(C(F)(F)F)c2)CC1 | – | · | · | – | · | · | · | · | · | ·
CCOc1ccc(-n2ccnc2SCC(=O)Nc2nc3ccc(C)cc3s2)cc1 | – | – | – | ? | 8.9µM | – | ? | – | – | –
CCOC(=O)c1ccc(N2C(=O)c3n[nH]c(-c4cccs4)c3C2c2ccc(C)cc2)cc1 (stereo not drawn) | – | – | – | – | ? | · | · | · | · | ·
CC(C)(O)CC(=O)NCCn1ccc2ncnc(Nc3ccc(Oc4cccc(C(F)(F)F)c4)c(Cl)c3)c21 | – | · | · | – | · | · | · | · | · | ·
Cc1c(-c2cccc3c(CCCOc4cccc5ccccc45)c(C(=O)O)n(Cc4cccnc4)c23)c(COc2ccc(N3CCN([S+](=O)([O-])N(C)C)CC3)cc2)nn1C | – | · | · | ? | · | · | · | · | · | ·
